# Cardio protect – cardioprotection against H2O2-induced cell death, primary screen, uHTS, H9c2 cells, ATPLite luminescence; H9c2 cardiomyocytes, H2O2 injury protection, 2 h; 360,000 compounds, 0.63% hits; AID 588492, 2011; protection from H2O2 cell death, % at 20 µM;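 active = compounds giving at least 50% protection of heart cells from peroxide-induced death in the single-dose screen, raw or plate-pattern-corrected value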
# PLCb3 inh – human PLC-beta3 inhibitors, primary screen, biochemical, fluorescence; inhibition, % at 12.2 µM; 1-phosphatidylinositol 4,5-bisphosphate phosphodiesterase beta-3 (Homo sapiens), Q01970; Purified PLC-beta3, fluorogenic substrate; 370,000 compounds, 0.18% hits
# PLC-gamma1 inh – PLC-gamma1 enzyme inhibitors, primary screen, biochemical, fluorescence, purified enzyme. 1-phosphatidylinositol 4,5-bisphosphate phosphodiesterase gamma-1 (Homo sapiens), P19174. fluorogenic substrate. inhibition, % at 12.2 µM. 370,000 compounds, 0.84% hits; in the data active = inhibition above about 9.5%
# FAS-TE inh – FAS thioesterase domain inhibitors, primary screen, biochemical, fluorescence intensity, uHTS; inhibition, % at 15 µM; recombinant FAS-TE, OMFH fluorogenic substrate, fluorescence endpoint; 360,000 compounds, 0.67% hits; Fatty acid synthase (Homo sapiens), P49327; AID 602261, 2012;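 active = compounds whose normalised, plate-corrected inhibition of enzyme fluorescence in the single-dose primary screen is 50% or more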
# PLCg1 ctr – PLC-gamma1 enzyme inhibitors, counter-screen for PLC-beta3 inhibitor project, biochemical, fluorescence. shares compounds with PLC-gamma1 inh. AID 743258, 2014. inhibition, % at 12.3 µM. 3,300 compounds, 3.1% hits. purified PLC-gamma1, fluorogenic substrate; in the data active = inhibition above about 9.5%
# PLCbeta3 conf – PLC-beta3 inhibitor confirmation, biochemical, fluorescence, purified enzyme; 3,300 compounds, 1% hits; shares compounds with PLC-gamma1 inh; AID 743261, 2014; inhibition, % at 12.3 µM; fluorogenic substrate fluorescence
# A number is an active result; i = inactive; nt = no result given. Compounds with a hit are over-represented: about 2.2% of the library has one in this group of screens. Cut-off read from the data, not from the text of the source, unless noted: active = inhibition above about 11%; inactive = the rest.
SMILES,Cardio protect,PLCb3 inh,PLC-gamma1 inh,FAS-TE inh,PLCg1 ctr,PLCbeta3 conf
CCc1c(-c2ccccc2)ncn1CCc1ccccc1OC,nt,i,i,nt,nt,nt
O=C(/C=C/c1cccc([N+](=O)[O-])c1)NCc1cccnc1,i,11,i,i,i,i
Cc1ccc(S(=O)(=O)N2CCCCC2C(=O)N2CCN(Cc3ccccc3)CC2)cc1 (stereo unspecified),i,i,12,i,i,i
CC(C)NC(=O)Nc1ccc2c(c1)C(=O)N([C@H](C)CO)C[C@H](C)[C@@H](CN(C)S(=O)(=O)c1ccccc1)OCCCC[C@@H](C)O2,i,i,i,i,nt,nt
O=Cc1c[nH]c2ncccc12,i,i,10,i,i,i
COc1ccc(Cl)cc1S(=O)(=O)N(C)CC(=O)NCc1ccccn1,i,i,9.6,i,i,i
CC(O)(c1cccnc1)c1nc(-c2ccc(S(C)(=O)=O)cc2)cs1 (stereo unspecified),i,i,i,i,nt,nt
Cc1cc(C(=O)NNCc2ccccc2)no1,i,i,i,i,nt,nt
CC(NC(=O)c1ccccc1Cl)C1COc2ccccc2O1 (stereo unspecified),i,13,i,i,i,i
S=C(SCc1cc(Cl)cc2c1OCOC2)N1CCSCC1,nt,i,i,nt,nt,nt
COCC(C)NC(=O)CSc1nc2cc(S(=O)(=O)N3CCCCC3)ccc2o1 (stereo unspecified),i,i,i,i,nt,nt
O=C(CS(=O)c1cccc(Cl)c1)Nc1ccccc1Cl (stereo unspecified),i,i,11,i,11,i
Cc1ccsc1/C=N/NC(=O)C1CC(=O)N(c2ccccc2)C1 (stereo unspecified),i,11.2,i,i,i,i
CN1CCN(CCC(=O)N/N=C/c2ccccn2)CC1,i,i,10,i,i,i
C[C@H](NC(=O)c1ncn2c1c(=O)[nH]c1ccc(Br)cc12)c1ccccc1,i,i,i,i,nt,nt
Cc1ccc(C(=O)OCC(=O)N2C(C)CCCC2C)s1 (stereo unspecified),i,i,i,i,nt,nt
CCOC(=O)[C@@]12CCC3=C1N(CCC3)C(=O)[C@H](CC(=O)N1CCC(c3ccccc3)CC1)C2,nt,i,i,nt,nt,nt
Cc1ccc(-n2c(SCC(=O)Nc3ccc(OCc4ccccc4)cc3)nnc2-c2ccccc2)cc1,nt,i,i,nt,nt,nt
CCn1c(=S)sc2c(=O)n(-c3ccccc3)c(SCC(=O)NCc3ccco3)nc21,i,i,i,i,nt,nt
CCC1Sc2ccccc2N(CC(=O)NCCC(C)C)C1=O (stereo unspecified),i,i,13,i,i,i
Cc1ccc(C(=O)N2CCC3(CC2)Oc2ccc(Cl)cc2C(=O)C32CC(c3ccc(Cl)cc3)=NO2)s1 (stereo unspecified),i,i,i,i,nt,nt
COc1ccc(/C=N/NC(=O)c2nc(-c3ccccc3)cc(-c3ccccc3)n2)cc1,i,i,i,i,nt,nt
O=C(O)/C=C/c1cn(-c2ccccc2)nc1-c1ccc2c(c1)OCCO2,i,i,i,i,nt,nt
CCOc1cccc(C(=O)Nc2ccc(NC(=O)c3ccccc3)c(C)c2)c1,i,15,i,i,i,14
C[C@H](CO)N1C[C@H](C)[C@@H](CN(C)C)Oc2c(NC(=O)CCC(F)(F)F)cccc2C1=O,i,i,i,i,nt,nt
SMILES,Cardio protect,PLCb3 inh,PLC-gamma1 inh,FAS-TE inh,PLCg1 ctr,PLCbeta3 conf
CCn1c(Cc2cccs2)nnc1SCC(=O)Nc1ccc(OCc2ccccc2)cc1,nt,i,i,nt,nt,nt
Cc1ccccc1NS(=O)(=O)c1cc(C(=O)NCc2ccco2)ccc1C,i,i,10.0,i,i,i
Cc1ccc(CN2CCC[C@]3(N[C@H](c4ccc(C)cc4)[C@@H]4C(=O)N(Cc5ccccc5)C(=O)[C@@H]43)C2=O)cc1,i,i,9.9,i,i,i
CCCCOc1ccc(N(CC(=O)NCCOC)C(=O)CCC(=O)Nc2ccccn2)cc1,i,i,i,i,nt,nt
CCOc1ccc(NC(=O)C2CCN(c3nnnn3-c3ccccc3)CC2)cc1,i,i,10,i,i,i
COc1ccccc1-n1cnc(N)c1C(=O)c1ccccc1,i,i,12,i,i,i
Cc1ccc(C)c(NC(=O)C2CCCN2S(=O)(=O)c2cccc3cccnc23)c1 (stereo unspecified),nt,i,i,nt,nt,nt
CC(C)[C@H]1/C(=C/C2CC2)N2C(=O)C[C@@H](c3ccccc3)N=C2N1Cc1ccc2c(c1)OCO2,nt,i,i,nt,nt,nt
CN(C)CCCNS(=O)(=O)c1ccc(NC2CCCCCC2)c([N+](=O)[O-])c1,i,i,15.0,i,i,i
C[C@H](CO)N1C[C@H](C)[C@@H](CN(C)C(=O)Nc2ccccc2)Oc2c(NC(=O)NC3CCCCC3)cccc2C1=O,i,i,i,i,nt,nt
O=C(O)c1cc(NN=Nc2cccc([N+](=O)[O-])c2)cc([N+](=O)[O-])c1,i,i,i,i,nt,nt
Cc1ccc(SCCNC(=O)C(C)C)cc1,i,i,9.7,i,i,i
CC[C@@H]1C(c2ccc(F)cc2)=NN(c2ccccc2)[C@H]1C(=O)N1CCOC1=O,i,i,i,i,nt,nt
Cc1nc2ccccc2nc1OCc1ccccc1,i,i,i,i,nt,nt
O=C(COC(=O)/C=C/c1cccc(F)c1)NNC(=O)c1ccccc1,i,i,10.7,i,i,i
OCCCc1nc2ccccc2n1CCCCOc1ccccc1,i,i,11,i,i,i
COc1ccc(C(=O)NCC(C)(C)N2CCOCC2)cc1S(=O)(=O)NCc1ccc(Cl)cc1,i,i,11.7,i,i,i
CC(C(=O)c1ccc(-c2ccccc2)cc1)[n+]1cccc(NC(=O)c2ccccc2)c1 (stereo unspecified),i,i,9.7,i,i,i
CC(C)c1onc(C(=O)N2CCOCC2)c1[N+](=O)[O-],i,12.9,i,i,i,i
CCOC(=O)Cc1c[nH]c(=S)[nH]c1=O,i,i,11,i,i,i
CCOc1ccc(/C=N/Nc2nc(N3CCCC3)nc(N3CCCC3)n2)cc1OC,i,i,i,i,nt,nt
O=S1(=O)c2ccc(Br)cc2OC[C@H](Cc2ccccc2)N1Cc1cn(CCC2OCCO2)nn1,nt,i,i,nt,nt,nt
O=C(CSc1nnnn1C1CCCC1)N1CCN(C(=O)c2ccco2)CC1,i,i,i,i,nt,nt
CCOc1ccc(NC(=O)c2cccc(NC3=NC4CS(=O)(=O)CC4S3)c2)cc1 (stereo unspecified),i,i,9.9,i,i,i
O=c1[nH]c2cc([N+](=O)[O-])ccc2c2ccc([N+](=O)[O-])cc12,i,i,i,i,nt,nt
O=C(Nc1nc(C2C3CC4CC(C3)CC2C4)cs1)c1cc2cc([N+](=O)[O-])ccc2oc1=O (stereo unspecified),i,i,14,i,i,i

# High-throughput results: PubChem, several laboratories
